Experimental data from PubChem BioAssay (EPA / NIEHS).
Results filed as inconclusive are left out. The source made the active and inactive calls. The calls were made as follows, unless noted: active = hit-call score of the fitted dose curve at least 0.9, where 1 is the maximum; inactive = score below 0.9.

Assays:
[1] = IUF_NPC2c_oligodendrocyte_migration_120hr: Leibniz Research Institute for Environmental Medicine (IUF) 120-hour Neural Progenitor Cell Migration Assay for Oligodendrocyte Migration (NPC2c) (AID 2284297);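 also: O4-positive oligodendrocyte migration distance divided by radial glia migration distance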
How it was run: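 Primary hNPC spheres migrating on extracellular matrix, exposed five days to a 7-point dilution series with solvent control. Oligodendrocyte migration was scored by high-content imaging of O4 immunostaining and expressed relative to radial glia distance.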

[2] = IUF_NPC2a_radial_glia_migration_120hr: Leibniz Research Institute for Environmental Medicine (IUF) 120-hour Neural Progenitor Cell Migration Assay for Radial Glia Migration (NPC2a) (AID 2284298)
How it was run: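 In this multiplexed test, fetal hNPC spheres migrate radially on poly-D-lysine/laminin in N2 medium (37C, 5% CO2, pH 7.2-7.6) under continuous compound exposure over five days. Migration is scored at 120 h from automated Hoechst nuclear imaging.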

[3] = IUF_NPC2a_radial_glia_migration_72hr: Leibniz Research Institute for Environmental Medicine (IUF) 72-hour Neural Progenitor Cell Migration Assay for Radial Glia Migration (NPC2a) (AID 2284299)
How it was run: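 Single 0.3 mm neurospheres were plated per well in N2 differentiation medium and exposed from the start of differentiation. After 72 hours, brightfield images were taken and radial glia migration from the sphere core edge was measured manually in four directions, averaged per well.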

[4] = IUF_NPC2b_neuronal_migration_120hr: Leibniz Research Institute for Environmental Medicine (IUF) 120-hour Neural Progenitor Cell Migration Assay for Neuron Migration (NPC2b) (AID 2284300)
How it was run: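 Neurons identified by TUBB3 immunostaining and Hoechst nuclei; migration distance measured automatically on fixed wells at 120 h, normalized to glia migration. Exposure spanned five days of differentiation in N2 medium, seven test concentrations.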

[5] = IUF_NPC3_neuronal_differentiation_120hr: Leibniz Research Institute for Environmental Medicine (IUF) 120-hour Neuronal Differentiation Assay (NPC3) (AID 2284301)
How it was run: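 Neuronal differentiation of primary human neural progenitors measured by high-content imaging: percent TUBB3+ of Hoechst+ nuclei within migrated area at 120 h, seven-point serial dilution plus solvent control, gain or loss relative to DMSO.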

[6] = IUF_NPC4_neurite_length_120hr: Leibniz Research Institute for Environmental Medicine (IUF) 120-hour Neuronal Morphology Assay for Neurite Length (NPC4) (AID 2284302)
How it was run: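 Neurons from differentiating human fetal neural progenitor spheres are scored for average neurite length after five days of compound exposure. Fitting uses DMSO as negative control.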

[7] = IUF_NPC4_neurite_area_120hr: Leibniz Research Institute for Environmental Medicine (IUF) 120-hour Neuronal Morphology Assay for Neurite Area (NPC4) (AID 2284305; active = hit-call score of the fitted dose curve at least 0.9, where 1 is the maximum)
How it was run: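 Endpoint at 120 h: automated imaging of TUBB3/Hoechst-stained differentiating human neural progenitor spheres, neurite area per neuron from skeletonization. DMSO solvent control, not above 0.1%, set the baseline; medium was half-replaced on day 3.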

[8] = IUF_NPC2-5_cytotoxicity_72hr: Cytotoxicity Assessment at 72 hours in the Leibniz Research Institute for Environmental Medicine (IUF) Neural Progenitor Cell Migration and Differentiation Assay for Cytotoxicity (NPC2-5) (AID 2284306; active = hit-call score of the fitted dose curve at least 0.9, where 1 is the maximum;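 also: LDH release into supernatant measured by resorufin fluorescence marking membrane damage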)
How it was run: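 Primary human neural progenitor spheres migrate and differentiate on laminin. Compound is present from the start of differentiation, with DMSO kept at or below 0.1%. At 72 h, supernatant LDH is quantified fluorometrically, with values fitted in the positive direction.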

[9] = IUF_NPC2-5_cytotoxicity_120hr: Cytotoxicity Assessment at 120 hours in the Leibniz Research Institute for Environmental Medicine (IUF) Neural Progenitor Cell Migration and Differentiation Assay (NPC2-5) (AID 2284307; active = hit-call score of the fitted dose curve at least 0.9, where 1 is the maximum;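 as to AC50: LDH released into supernatant as membrane damage marker via resorufin fluorescence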)
How it was run: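 Fluorescence (RFU) from LDH-driven resazurin reduction in medium supernatants measured loss of membrane integrity after 120 h of compound exposure of differentiating primary human neural progenitor spheres on an extracellular matrix.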

[10] = IUF_NPC2-5_cell_number_120hr: Cell Number Assessment at 120 hours in the Leibniz Research Institute for Environmental Medicine (IUF) Neural Progenitor Cell Migration and Differentiation Assay (NPC2-5) (AID 2284308);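 also: count of Hoechst-stained nuclei in migration zone around plated human neural progenitor spheres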
How it was run: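 Cell number is taken as all Hoechst-positive nuclei detected in the area into which cells migrate out of the sphere, scored at 120 h and referenced to DMSO solvent control, which was kept at no more than 0.1%.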

[11] = IUF_NPC5_oligodendrocyte_differentiation_120hr: Leibniz Research Institute for Environmental Medicine (IUF) 120-hour Oligodendrocyte Differentiation Assay (NPC5) (AID 2284304; active = hit-call score of the fitted dose curve at least 0.9, where 1 is the maximum;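 also: primary human fetal neural progenitor spheres plated to migrate and differentiate; share of O4-positive cells among Hoechst nuclei found by CNN image analysis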)
How it was run: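 Human primary NPC neurospheres migrating and differentiating on laminin for 120 h under continuous compound exposure (serial dilution, solvent control). Endpoint: percent O4+ oligodendrocytes among Hoechst nuclei, detected by CNN image analysis, with DMSO as negative control.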

[12] = read-out: Actin alpha 1 (ACTA1), ACTA1 (gene 58); assay: BSK_MyoF_ACTA1: BioMAP Diversity Plus: MyoF Assay for Actin alpha 1 (ACTA1) Biomarker Activity (AID 2284244); conditions: primary human lung fibroblasts
How it was run: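 Cells were exposed to chemical for 24 h before a-SMA levels were quantified by ELISA in human lung fibroblasts. Increases were fitted against DMSO as negative control; parallel SRB staining (0.1% after 10% TCA fixation, 560 nm) assessed cytotoxicity.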

[13] = read-out: Interleukin 2 (IL2), IL2 (gene 3558); assay: BSK_BT_xIL2: BioMAP Diversity Plus: BT Assay for Interleukin 2 (IL2) Biomarker Activity (AID 2284245); conditions: primary human B cells with PBMC
How it was run: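 The BT system combines human B cells with peripheral blood mononuclear cells. Twenty-four hours after chemical dosing, secreted IL-2 was measured with xMAP bead technology, and responses were analyzed as increases over DMSO controls.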

[14] = read-out: Basic fibroblast growth factor (bFGF), FGF2 (gene 2247); assay: BSK_MyoF_bFGF: BioMAP Diversity Plus: MyoF Assay for Basic fibroblast growth factor (bFGF) Biomarker Activity (AID 2284246); conditions: primary human lung fibroblasts
How it was run: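 Chemicals are added to human lung fibroblast cultures and incubated 24 h. bFGF is then measured by ELISA, while parallel cultures receive SRB staining for total protein as a cytotoxicity check. Data are fitted upward against DMSO.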

[15] = read-out: Collagen IV, COL4A1 (gene 1282); assay: BSK_MyoF_CollagenIV: BioMAP Diversity Plus: MyoF Assay for Collagen IV Biomarker Activity (AID 2284247); conditions: primary human lung fibroblasts
How it was run: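 Human lung fibroblast system, 24 h chemical exposure. Endpoint: Collagen IV by ELISA, upward fit vs DMSO.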

[16] = read-out: Plasminogen activator inhibitor-1 (PAI1), SERPINE1 (gene 5054); assay: BSK_MyoF_PAI1: BioMAP Diversity Plus: MyoF Assay for Plasminogen activator inhibitor-1 (PAI1) Biomarker Activity (AID 2284256); conditions: primary human lung fibroblasts
How it was run: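 Activity reflects increased PAI-1, determined by ELISA and compared with DMSO, in human lung fibroblasts treated for 24 h.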

[17] = read-out: Interleukin-8 (IL8), CXCL8 (gene 3576); assay: BSK_MyoF_IL8: BioMAP Diversity Plus: MyoF Assay for Interleukin-8 (IL8) Biomarker Activity (AID 2284261); conditions: primary human lung fibroblasts
How it was run: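 In this multiplexed primary-cell system, fibroblasts from human lung are treated with chemicals, and IL-8 is detected by ELISA at 24 h, with DMSO serving as the negative reference.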

Decorin, DCN (gene 1634) = assay: BSK_MyoF_Decorin: BioMAP Diversity Plus: MyoF Assay for Decorin Biomarker Activity (AID 2284265); conditions: primary human lung fibroblasts
How it was run: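 Lung fibroblast cultures, 24 h chemical exposure. Decorin by ELISA, positive fitting direction, DMSO baseline.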

[18] = BSK_MyoF_SRB: Viability Assessment in the BioMAP Diversity Plus: MyoF Assay (AID 2284267); conditions: primary human lung fibroblasts;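 also: total protein by SRB absorbance in parallel cultures as cytotoxicity measure; cells assessed 24 h after compound addition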
How it was run: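 Confluent human lung fibroblasts were exposed to test chemicals for 24 h. Parallel wells were then fixed in 10% TCA, stained with 0.1% sulforhodamine B and measured at 560 nm. DMSO served as baseline for curve fitting.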

[19] = read-out: TIMP metallopeptidase inhibitor 1 (TIMP1), TIMP1 (gene 7076); assay: BSK_MyoF_TIMP1: BioMAP Diversity Plus: MyoF Assay for TIMP metallopeptidase inhibitor 1 (TIMP1) Biomarker Activity (AID 2284269); conditions: primary human lung fibroblasts
How it was run: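 Fibroblasts from human lung are dosed with chemical, cultured 24 h, and assayed for TIMP-1 by ELISA. Increases over the DMSO baseline are scored, with SRB total-protein staining run in parallel for cytotoxicity.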

Measured: AC50

CNC(=O)Oc1cccc2ccccc12
inactive: [1] | [2] | [3] | [4] | [5] | [8] | [9] | [10]
active: [6] 10 µM | [7] 10 µM

COC(=O)N(C(=O)N1CO[C@@]2(C(=O)OC)Cc3cc(Cl)ccc3C2=N1)c1ccc(OC(F)(F)F)cc1
inactive: [1] | [2] | [3] | [4] | [5] | [6] | [8] | [9] | [10]
active: [11] 1.99 µM

N#CN=C1SCCN1Cc1ccc(Cl)nc1
inactive: [1] | [2] | [3] | [4] | [5] | [6] | [11] | [7] | [8] | [9] | [10]

CC(C)(C)C(=O)C(Oc1ccc(Cl)cc1)n1cncn1 (configuration not stated)
inactive: [1] | [2] | [3] | [4] | [5] | [6] | [11] | [8] | [9] | [10]

C=C(C)CN(CC)c1c([N+](=O)[O-])cc(C(F)(F)F)cc1[N+](=O)[O-]
inactive: [1] | [2] | [3] | [4] | [5] | [6] | [11] | [7] | [9] | [10]

CCNC(=O)NC(=O)C(C#N)=NOC
active: [5] 0.318 µM
inactive: [1] | [2] | [3] | [4] | [6] | [11] | [7] | [8] | [9] | [10]

CN/C(=N\[N+](=O)[O-])NCc1cnc(Cl)s1
inactive: [1] | [2] | [3] | [4] | [5] | [11] | [8] | [9] | [10]
active: [6] 10 µM | [7] 10 µM

Cc1c(COC(=O)[C@@H]2[C@H](/C=C(\Cl)C(F)(F)F)C2(C)C)cccc1-c1ccccc1
active: [11] 1.25 µM
inactive: [1] | [2] | [3] | [4] | [5] | [6] | [7] | [8] | [9] | [10]

COP(=S)(OC)SCn1nnc2ccccc2c1=O
inactive: [1] | [3] | [4] | [5] | [6] | [11] | [7] | [8] | [9] | [10]
active: [2] 13.7 µM

COCC(C)N(C(=O)CCl)c1c(C)csc1C (configuration not stated)
inactive: [13] | [14] | [15] | Decorin, DCN (gene 1634) | [18] | [19]
active: [12] 30.9 µM | [16] 20 µM | [17] 10.3 µM

CO/N=C(/C1=NOCCO1)c1ccccc1Oc1ncnc(Oc2ccccc2Cl)c1F
inactive: [1] | [2] | [3] | [4] | [5] | [6] | [11] | [7] | [8] | [9] | [10]

CS(=O)(=O)c1ccc(C(=O)C2C(=O)CCCC2=O)c([N+](=O)[O-])c1
inactive: [1] | [2] | [3] | [4] | [5] | [8] | [9] | [10]
active: [6] 0.203 µM

O=C(Nc1ccccc1-c1ccc(Cl)cc1)c1cccnc1Cl
inactive: [1] | [2] | [3] | [4] | [5] | [6] | [11] | [7] | [8] | [9] | [10]

CCSC(=O)N1CCCCCC1
inactive: [1] | [2] | [4] | [5] | [11] | [8] | [9] | [10]
active: [3] 8.49 µM | [6] 0.143 µM

CC1(C)C(C=C(Cl)Cl)C1C(=O)OC(C#N)c1cccc(Oc2ccccc2)c1 (configuration not stated)
inactive: [1] | [2] | [3] | [4] | [5] | [6] | [11] | [7] | [8] | [9] | [10]

CS(=O)(=O)c1cc(C(F)(F)F)ccc1C(=O)c1cnoc1C1CC1
inactive: [1] | [2] | [3] | [4] | [5] | [6] | [11] | [7] | [8] | [9] | [10]

CCOP(=O)(OCC)Oc1nc(Cl)c(Cl)cc1Cl
inactive: [1] | [2] | [3] | [4] | [5] | [6] | [7] | [8] | [10]
active: [9] 0.169 µM
